Hits are enriched below; roughly 2.3% of the tested compounds scored in any of these assays.
Mcl1 Noxa PPI = disrupts binding of human Mcl-1 to Noxa peptide. Q07820. TR-FRET Mcl-1/Noxa peptide binding, 2 h. inhibition, % at 21.7 µM. 1.5% of 220,000 active. AID 1022;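 active = compounds that cut the protein-peptide binding signal by more than 50% relative to plate controls in a single-dose test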;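 note: His-tagged Mcl-1 with rhodamine Noxa BH3 peptide and terbium anti-His antibody; 0% = Mcl-1 plus Noxa peptide wells and 100% = peptide-only wells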
Target sequence (Q07820 whole entry, looked up): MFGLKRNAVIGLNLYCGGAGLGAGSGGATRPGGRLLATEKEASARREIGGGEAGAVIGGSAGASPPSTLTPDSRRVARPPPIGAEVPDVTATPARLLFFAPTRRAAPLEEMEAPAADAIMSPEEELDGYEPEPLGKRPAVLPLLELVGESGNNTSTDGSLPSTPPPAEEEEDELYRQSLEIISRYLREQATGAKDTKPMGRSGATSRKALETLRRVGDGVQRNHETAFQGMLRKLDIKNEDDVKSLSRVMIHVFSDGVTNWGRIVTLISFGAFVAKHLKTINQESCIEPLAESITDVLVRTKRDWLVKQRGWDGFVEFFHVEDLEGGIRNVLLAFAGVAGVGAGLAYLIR
GLD-1 TGE inh = GLD-1-TGE RNA interaction inhibition (C. elegans); Q17339; purified GLD-1 + fluorescein TGE RNA, fluorescence polarization; inhibition, % at 5.96 µM; 0.44% of 320,000 active; AID 2280;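 active = percent inhibition above a per-plate cutoff, the plate mean of test compounds plus 3 SD, cut at about 30% in these data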;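 note: 0% = DMSO wells with GLD-1 and probe and 100% = wells lacking GLD-1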
BCLXL inh = blocks human Bcl-xL binding to Bim BH3 peptide | inhibition, % at 10.9 µM | Q07817 | 0.7% of 320,000 active | GST-Bcl-xL / FITC-Bim BH3 peptide fluorescence polarization | AID 2129;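 active = inhibition above the mean of all tested compounds plus 3 SD, cutoff set per campaign, cut at about 30% in these data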;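 note: 0% = DMSO wells and 100% = unlabeled Bim-BH3 peptide competitor; inhibitors lower millipolarization by displacing the labeled peptide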
Target sequence (Q07817 whole entry, looked up): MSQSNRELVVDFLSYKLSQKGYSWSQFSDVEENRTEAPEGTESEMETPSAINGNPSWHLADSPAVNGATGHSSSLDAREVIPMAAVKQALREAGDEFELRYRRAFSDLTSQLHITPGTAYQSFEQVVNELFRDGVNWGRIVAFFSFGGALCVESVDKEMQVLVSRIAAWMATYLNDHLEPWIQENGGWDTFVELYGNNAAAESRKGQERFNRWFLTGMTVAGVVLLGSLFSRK
MCL1 BIM primary = inhibitors of human MCL1 binding to BIM-BH3 peptide. Q07820. GST-MCL1 / FITC-Bim-BH3 fluorescence polarization. inhibition, % at 10.9 µM. 0.68% of 320,000 active;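 active = inhibition above the mean inhibition of all tested compounds plus 3 SD, set per campaign, cut at about 40% in these data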;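 note: 0% = DMSO wells and 100% = unlabeled Bim-BH3 peptide control; higher means more loss of mP so more displacement of Bim peptide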
Bim-Mcl-1 = human Bim-Mcl-1 interaction inhibition. Q07820. Bead-based flow cytometry, Bim peptide-Mcl-1 binding. inhibition, % at 10 µM. 0.1% of 190,000 active; in the data active = inhibition above about 40%;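 note: 0% = no compound tracer wells and 100% = peptide blocker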
Mcl1 Bid PPI = Mcl-1/Bid interaction inhibition | inhibition, % at 21.7 µM | TR-FRET Mcl-1/Bid-Dy647 peptide binding, 1536-well | Q07820 | 0.97% of 220,000 active;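 active = compounds that cut the binding signal by more than half at the single screening dose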;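 note: His-tagged Mcl-1 with europium anti-His antibody binding Bid BH3 peptide; 0% = Mcl-1 plus peptide wells and 100% = peptide-only wells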
Bcl-xL conf = Bcl-xL (human) inhibition, MCL1 counter-screen confirmation. 54% of 1,700 active. GST-Bcl-xL / FITC-Bim BH3 peptide FP binding. shares compounds with MCL1 BIM primary. AID 2166. inhibition, % at 10.9 µM;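 active = inhibition above a cutoff equal to the mean inhibition of all tested compounds plus 3 SD, cut at about 30% in these data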;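 note: 0% = DMSO wells and 100% = unlabeled Bim BH3 control peptide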
MCL1 inh confirm = MCL1-BIM-BH3 interaction inhibition, confirmation | shares compounds with MCL1 BIM primary | GST-MCL1 / FITC-Bim-BH3 fluorescence polarization | inhibition, % at 10.9 µM | 61% of 1,700 active;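 active = inhibition above the average of all tested compounds plus 3 SD, cut at about 40% in these data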;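 note: 0% = DMSO wells and 100% = unlabeled Bim-BH3 control peptide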
An asterisk follows results filed as active; nt = not tested or not shown; + = active, no number.

SMILES	Mcl1 Noxa PPI	GLD-1 TGE inh	BCLXL inh	MCL1 BIM primary	Bim-Mcl-1	Mcl1 Bid PPI	Bcl-xL conf	MCL1 inh confirm
CC(C)(C)c1cc[n+](-c2[nH]c(=O)sc2/C=N/N=C(\[O-])c2cccnc2)cc1	nt	2	2	-1	nt	nt	nt	nt
CC(C)NC(=O)c1ccc2c(c1)N(CC(=O)Nc1ccccc1F)C(=O)C(C)(C)O2	nt	10	10	6	nt	nt	nt	nt
O=C(CCNC(=O)C1CCN(S(=O)(=O)c2ccc(F)cc2)CC1)NCc1cccc(Cl)c1	nt	6	3	3	nt	nt	nt	nt
O=C(C[C@@H]1C/C=C/CC[C@H](Cc2ccc(F)cc2)C(=O)OCCNC1=O)N[C@H](CO)Cc1ccccc1	nt	2	nt	nt	nt	nt	nt	nt
O=C(/C=C/c1c[nH]c2ccccc12)c1ccccc1	-12	-11	1	-16	-3	-49	nt	nt
O=C(O)C1Nc2c(Cl)cc(Cl)c(Cl)c2C2C=CCC12 (stereo unspecified)	nt	14	65*	103*	nt	nt	123*	168*
CCN(CC)C(=O)CSc1nnc2nnc3cc(Cl)ccc3n12	4	123*	93*	88*	nt	5	65*	79*
COc1ccc2c(c1)c1nc3ccccc3nc1n2CC(=O)OC(C)C	7	8	60*	59*	0	17	106*	140*
CCC(C)NC(=O)Cn1nc(Cc2ccncc2)c2ccccc2c1=O (stereo unspecified)	nt	2	-5	-3	nt	nt	nt	nt
Cc1cc(/C=C(\C#N)c2nc3ccccc3[nH]2)c(C)n1C	37	133*	110*	122*	-3	-80	127*	149*
COc1ccc2ccc3c(c2c1)N=CC1(O3)N(C)c2ccccc2C1(C)C (stereo unspecified)	44	7	36*	54*	-4	-28	62*	83*
COc1ccc(C2C=C(c3ccccc3)Nc3nc(NC(C)=O)nn32)cc1 (stereo unspecified)	32	40*	58*	60*	-4	-19	59*	80*
Cc1cccc(N2C(=O)c3cccc4c(N(C)CCO)ccc(c34)C2=O)c1	-86	176*	183*	+	-1	-6	169*	+
CN(C)CCOC1c2ccccc2CCc2ccc3ccccc3c21 (stereo unspecified)	nt	0	3	2	nt	nt	nt	nt
CN(Cc1ccccc1)C(=O)c1[nH]cnc1C(=O)NCC(=O)OCc1ccccc1	nt	0	1	6	nt	nt	nt	nt
CS(=O)(=O)c1nsc2nc(=O)c(/C=C3\C=Nc4ccccc43)c(N)n12	38	2	-4	-8	0	10	nt	nt
Cc1ccc(S(=O)(=O)c2cc3c(=O)n4ccccc4nc3n(Cc3ccco3)c2=N)cc1	72*	10	38*	58*	1	26	25	20
CCc1cc[n+](-c2nc([O-])sc2C=O)cc1	-2	99*	122*	136*	-1	-35	83*	119*
Cc1ccnc(N2C(=O)c3cccc4c([N+](=O)[O-])ccc(c34)C2=O)c1	nt	77*	88*	103*	0	25	82*	119*
Nc1ccc2nc3c(=O)n(C4CCCCC4)c(=O)[nH]c3nc2c1	-124	+	+	+	nt	-91	191*	+
COC(=O)CCCC1=CC2=CC(=O)C(C)(OC(=O)C3CCCC3)C(=O)C2=CO1 (stereo unspecified)	42	48*	45*	63*	nt	-62	41*	63*
CCN(CC)c1ccc(/C=C/C(=O)C2C(=O)C=C(C)OC2=O)cc1 (stereo unspecified)	25	-102	76*	79*	nt	-46	79*	125*
COc1ccc(OC)c(/C=C/c2nc3ccccc3[nH]c2=O)c1	nt	75*	78*	83*	nt	nt	98*	99*
Nc1ccc2nc3c(=O)n(CCc4ccccc4)c(=O)[nH]c3nc2c1	-181	191*	181*	+	nt	-32	182*	+
Cc1ccc(C=Nc2cccnc2N)cc1	16	80*	60*	70*	3	-11	11	13
SMILES	Mcl1 Noxa PPI	GLD-1 TGE inh	BCLXL inh	MCL1 BIM primary	Bim-Mcl-1	Mcl1 Bid PPI	Bcl-xL conf	MCL1 inh confirm
O=C(CCCN1C(=O)/C(=C\c2ccco2)SC1=S)Nc1ccc(O)cc1C(=O)O	nt	0	39*	71*	nt	nt	51*	77*
O=C(Cc1cnn(-c2ccccc2)c1)c1ccc(O)c(O)c1O	39	2	16	64*	-2	-1	14	40
CCN(CC)S(=O)(=O)c1ccc(N2CCc3cc(OC)c(OC)cc3C2)nc1	nt	2	3	4	nt	nt	nt	nt
Cc1ccc(C)n1-c1ccc(C(=O)O)cc1	62*	5	11	45*	-3	-48	21	41*
COc1ccccc1CNC(=O)C1CCC(CNS(=O)(=O)c2ccccc2)CC1 (stereo unspecified)	nt	-3	-2	-3	nt	nt	nt	nt
O=C(Cn1cnc2sc(-c3ccccc3)cc2c1=O)NCc1ccco1	62*	-4	4	62*	-3	14	22	62*
Cc1ccc(/C=C/C(=O)Nc2nnc(C)s2)o1	13	3	7	6	-10	-35	nt	nt
O=C(c1cccc(-n2cccc2)c1)N1CCN(S(=O)(=O)c2ccccc2)CC1	nt	2	12	51*	nt	nt	32*	88*
CC(/C=C1\SC(=Nc2cccnc2)NC1=O)=C\c1ccccc1	19	3	-5	-15	nt	8	nt	nt
CSCCC(NC(=O)c1ccco1)C(=O)N(C)CC(=O)Nc1c(Cl)cccc1Cl (stereo unspecified)	nt	8	5	7	nt	nt	nt	nt
Cc1ccc(S(=O)(=O)NCC(=O)OCC(=O)N(C)C2CCS(=O)(=O)C2)cc1 (stereo unspecified)	nt	-4	3	-1	nt	nt	nt	nt
CCOc1ccc(N=C2NC(=O)S/C2=C\c2ccc(N(C)C)cc2)cc1	14	43*	70*	80*	2	-75	96*	113*
COC(=O)C1=C(C(=O)OC)C(c2ccccc2O)c2sc(=O)[nH]c2S1 (stereo unspecified)	56*	3	33*	54*	7	-9	22	54*
CC(Cc1ccsc1)NC(=O)CCc1nnc(COc2ccccc2)o1 (stereo unspecified)	7	6	7	-2	-2	-40	nt	nt
CC1(C)CNc2cc(N)ccc2S1	20	-18	25	66*	1	-66	32*	43*
CCNc1ccc2noc3c2c1C(=O)c1ccccc1-3	-239	192*	175*	+	2	88*	184*	+
CCc1cc2c(=O)c(-c3nc4ccccc4n3C)c(COCC(=O)O)oc2cc1O	11	2	2	3	-2	-15	nt	nt

Bioassay records deposited in PubChem by several laboratories.
